TbREL1 primary: TbREL1 RNA ligase inhibitors, primary screen, biochemical, FRET fluorescence; RNA-editing ligase 1, mitochondrial (Trypanosoma brucei brucei), P86926; TbREL1 RNA ligation; inhibition, % at 9.66 µM; 0.49% of 89,000 active; AID 1117264, 2014;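 active = inhibition above the mean inhibition across all screened compounds plus 3 SD, cut at about 11% in these data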;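 note: 0% = plate median of test wells and 100% = NSC42067 control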
Target sequence (P86926 whole entry, looked up): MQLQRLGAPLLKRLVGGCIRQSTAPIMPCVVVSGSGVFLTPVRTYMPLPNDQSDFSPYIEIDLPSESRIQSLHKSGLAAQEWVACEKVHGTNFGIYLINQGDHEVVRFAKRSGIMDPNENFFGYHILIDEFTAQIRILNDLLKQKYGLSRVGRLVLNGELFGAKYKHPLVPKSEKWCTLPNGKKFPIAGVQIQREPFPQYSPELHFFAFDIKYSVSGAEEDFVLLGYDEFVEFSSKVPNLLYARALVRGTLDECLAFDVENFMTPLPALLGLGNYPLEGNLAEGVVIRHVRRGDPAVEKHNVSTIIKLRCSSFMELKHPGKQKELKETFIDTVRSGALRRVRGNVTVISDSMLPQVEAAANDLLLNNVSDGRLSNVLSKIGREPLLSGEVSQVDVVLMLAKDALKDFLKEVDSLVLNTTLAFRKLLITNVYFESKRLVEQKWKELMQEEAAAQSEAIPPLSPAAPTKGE
TbREL1 confirm: TbREL1 RNA ligase inhibitors, confirmation, biochemical, FRET fluorescence, triplicate; 37% of 390 active; TbREL1 RNA ligation; inhibition, % at 9.66 µM; shares compounds with TbREL1 primary;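 active = mean inhibition across replicates above a set limit taken from the earlier primary screen, cut at about 11% in these data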;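 note: 0% = REL1 with substrate and DMSO and 100% = REL1 plus control inhibitor NSC42067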
Starred values were filed as active, the others as inactive. This excerpt belongs to a sample that is enriched for hits.

SMILES	TbREL1 primary	others
COc1ccccc1CN(C)C(=O)C1CCCN(c2nc3ccccc3o2)C1 (stereo not drawn)	-1.6
COc1cccc2cc3c(nc12)C[C@@H]1CCCC(=O)N2CCC[C@@]12C3	-3.5
COC(=O)c1ccc(S(=O)(=O)N2CCC(NC(=O)Cc3cccc(C)c3)CC2)cc1	0.7
Cc1cc(Cl)c(OCCN2C(=O)NC(C)(C)C2=O)c(Br)c1	-0.8
CNc1nc(NCc2ccccc2)c2sccc2n1	5.2
COc1ccc(/C=C/C(=O)OCC(=O)c2ccc3c(c2)NC(=O)CO3)c(OC)c1	1.0
O=C(N1CCC(Cc2ccccc2)CC1)n1ncc(C(O)(c2ccccc2)c2ccccc2)n1	-3.6
O=[N+]([O-])c1ccc2[nH]nc(-c3ccccc3)c2c1	4.2
CCCC/C=C1/[C@@H](C(C)C)N(Cc2ccc3c(c2)OCO3)C2=N[C@H](c3ccccc3)CC(=O)N21	-4.4
COCCCNCCCOc1ccc(Cl)cc1Br	11.2*	TbREL1 confirm=6.3
COc1ccc(NC(=O)CSc2nc(C)c3c(c2C#N)CCCC3)cc1	-2.4
C[C@H]1[C@H](N(Cc2cccs2)Cc2cccs2)CC[C@@]23CCCN2C(=O)CCC[C@@H]13	-3.9
O=C(/C=C\c1ccccc1[N+](=O)[O-])Nc1ccccc1	12.1*	TbREL1 confirm=6.8
Cc1ccc(S(=O)(=O)N2CC[C@@]3(Cc4ccccc4)Cc4ccccc4C[C@@H]23)cc1	3.7
Cc1ccc(CN2CCCCC(NC(=O)c3ccc(N(C)C)cc3)C2=O)cc1 (stereo not drawn)	0.5
CN(C)CCCN(C(=O)c1ccc(C(=O)c2ccccc2)cc1)c1nc2c(F)cccc2s1	3.6
Cc1ccc(S(=O)(=O)N2CCN=C2SCc2ccc(Cl)c(Cl)c2)cc1	6.4
O=C(NC1CCCc2c1cnn2-c1ccc(F)cc1F)c1ccccc1 (stereo not drawn)	2.2
Cc1nn(-c2ccccc2)c(C)c1C=NNC(=O)CSc1nc2ccccc2n1C	0.0
O=C(CSc1nnc(-c2ccc(Cl)cc2)n1-c1ccccc1)Nc1ccc2c(c1)OCCO2	-3.0
Cc1ccc(-c2c[n+](Cc3ccc(Cl)c(Cl)c3)c3n2CCC3)cc1	13.4*	TbREL1 confirm=7.9
CCn1c(SCC(=O)Nc2ccc(C(=O)OC)cc2)nnc1-c1cccc(Cl)c1	-0.8
CCC(=O)NC(c1cccs1)c1cc([N+](=O)[O-])c2cccnc2c1OC (stereo not drawn)	32.8*	TbREL1 confirm=9.5
Cc1ccc(NC(=O)N2CCC(c3nc4ccc(Cl)cc4[nH]3)CC2)cc1F	4.4
COC(=O)C1=C(C)N(Cc2ccccc2C(F)(F)F)C(=NCc2ccccc2)NC1CCc1ccccc1 (stereo not drawn)	20.6*	TbREL1 confirm=19.6*
SMILES	TbREL1 primary	others
COC(=O)c1ccc[n+](CC(=O)c2ccc(Br)cc2)c1	11.3*	TbREL1 confirm=0.3
COc1ccc(-c2cc(C(=O)N=Nc3c(O)[nH]c4ccccc34)[nH]n2)cc1	5.3
COc1ccc(-c2c(C(=O)c3ccccc3)[nH]c(N)c2C(=O)c2c[nH]c3ccccc23)cc1OC	-5.5
C[C@H]1CCC/C=C/C(=O)c2c(cc(O)c(Cl)c2O)CC(=O)O1	-0.3
CCNC(=O)C1(C)CCCN(Cc2cc3ccccc3o2)C1 (stereo not drawn)	-1.6
CC(C)CCOC(=O)C1C2C=CC3(CN(Cc4cccs4)C(=O)C13)O2 (stereo not drawn)	-5.6
N#Cc1ccccc1NC(=S)Nc1ccc(F)cc1	2.6
O=C1C2C(C(=O)N1Cc1ccco1)C1C=CC2C12CC2 (stereo not drawn)	-1.9
COC(=O)C1=C(C)N(Cc2cccc(C(F)(F)F)c2)C(=NCc2ccc(C(F)(F)F)cc2)NC1c1ccc(C(F)(F)F)cc1 (stereo not drawn)	8.5
CCOC(=O)Cn1c(=NC(=O)CC)sc2c(C)cc(C)cc21	-1.5
O=C(O)c1cc(N2C(=O)C=CC2=O)cc(N2C(=O)C=CC2=O)c1	84.8*	TbREL1 confirm=30.4*
CN(C(=O)c1ccccc1C(=O)OCC(=O)c1ccc(F)c(F)c1)C1CCCCC1	11.5*	TbREL1 confirm=1.7
COC(=O)C1=C(C)N(Cc2ccccc2)C(=NCc2cccc(C(F)(F)F)c2)N[C@H]1c1cccc(F)c1	9.0
CCN(Cc1ccccc1)S(=O)(=O)c1ccc(C(=O)N(CCCN(C)C)c2nc3cc(C)cc(C)c3s2)cc1	14.8*	TbREL1 confirm=6.5
CC1=C(C(=O)N(C)C)CC(CC(=O)NCCCN(C)C)C(=O)N1Cc1ccc(F)cc1 (stereo not drawn)	3.8
CCOC(=O)C(C)n1cnc2c(oc3ccccc32)c1=O (stereo not drawn)	16.5*
NS(=O)(=O)c1ccc(F)c(C(=O)O)c1	3.4
Nc1cc(S(=O)(=O)c2ccc(O)c(N)c2)ccc1O	-2.4
O=Cc1ccc(-c2cccc(C(=O)O)c2)o1	1.4
Cc1ccc(S(=O)(=O)N2c3ccc(F)cc3C[C@H]2CSc2ccccc2)cc1	1.0
CCCCNc1c(-c2ccc(SC3CCCCC3)c(OC)c2)nc2ccc(Cl)cn12	25.0*
CSc1ccccc1NC(=O)CN(C)Cc1ccc(Br)cc1	-0.3
CCCC/C=C1/[C@H](c2ccccc2)N(C)C2=N[C@@H](c3ccccc3)CC(=O)N21	0.3
O=C(Nc1ccc(F)cc1)N1CCCN(c2ccc(C(F)(F)F)cn2)CC1	24.9*	TbREL1 confirm=0.2
COCCN(C(=O)/C=C/c1ccccc1)c1nnc(-c2cccnc2)s1	12.0*	TbREL1 confirm=-2.6
SMILES	TbREL1 primary	others
Cc1occc1C(=O)NCc1nc(-c2ccc(Cl)cc2)no1	1.0
CS(=O)(=O)N1c2ccccc2C[C@H]1Cc1cc2ccccc2o1	12.2*	TbREL1 confirm=-0.6
O=C(Nc1ccc(F)cc1)OCc1cn(Cc2ccc(Cl)cc2)nn1	-1.8
CC(C)(C)c1ccc(S(=O)(=O)NCC(=O)N2CCN(c3ncccn3)CC2)cc1	0.5
Cc1cc(Cl)c(OCCCn2cncn2)c(Br)c1	-1.2
CCCC[C@H]1C2CC(OC(=O)Nc3ccc(Br)cc3)C(C2)[C@H]2CCCCN21 (stereo partly drawn)	4.5
COC(=O)C1=C(C)N(Cc2ccccc2)C(=NCC(C)C)N[C@H]1c1cccc(F)c1	6.0
CCc1ccccc1-c1cc(C(C)=O)c2n(c1=O)CCC2	1.9
CCn1c2ccccc2c2cc(NC(=O)COC(=O)c3cc(Cl)cc(Cl)c3)ccc21	-0.5
Cc1ccc(S(=O)(=O)N2CCCC2C(=O)N2CCc3ccccc3C2)cc1 (stereo not drawn)	1.7
